Assay results as given in publication PMC5540273 (PLoS ONE, 2017).

Legend:
Conditions in all cases: concentration: 1 μM, replicates: in singlicate; n = 1
ACVR1B = tested on: ACVR1B
ACVR1 = tested on: ACVR1
ACVR2A = tested on: ACVR2A
ACVR2B = tested on: ACVR2B
ACVRL1 = tested on: ACVRL1
ADCK3 = tested on: T1, ADCK3
T1 construct: gene CABC1

ADCK4 = tested on: ADCK4
AKT1 = tested on: AKT1
AKT2 = tested on: AKT2
AKT3 = tested on: AKT3
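Further: KINOMEscan kinase panel screen.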

| SMILES | %Inh (ACVR1B) [%] | %Inh (ACVR1) [%] | %Inh (ACVR2A) [%] | %Inh (ACVR2B) [%] | %Inh (ACVRL1) [%] | %Inh (ADCK3) [%] | %Inh (ADCK4) [%] | %Inh (AKT1) [%] | %Inh (AKT2) [%] | %Inh (AKT3) [%] |
| --- | --- | --- | --- | --- | --- | --- | --- | --- | --- | --- |
| Nc1n[nH]c2nnc(-c3ccccc3)c(-c3ccccc3)c12 [GW554060] | 0 | 21 | 0 | 0 | 0 | 27 | 36 | 0 | 16 | 0 |
| Cc1ccc(-c2ccc3c(ccc4sc5c(c43)NC[C@@H](C)N=C5N(C)C)n2)cn1 | 0 | 0 | 0 | 0 | 12 | 0 | 0 | 0 | 0 | 0 |
| CCC(=O)c1c(-c2ccccc2)c2cc(Cl)ccc2c(=O)n1Cc1cc(S(C)(=O)=O)n(CCC(C)(C)O)n1 | 10 | 2 | 0 | 9 | 17 | 27 | 1 | 0 | 14 | 17 |
| COc1cc2ncn(-c3cc(OCc4ccncc4Br)c(C(N)=O)s3)c2cc1OC [GW854278] | 9 | 5 | 8 | 2 | 0 | 15 | 0 | 0 | 0 | 0 |
| OCCCNc1nccc(-c2c(-c3cccc(C(F)(F)F)c3)nn3cc(C(F)(F)F)ccc23)n1 [GW630813] | 0 | 0 | 0 | 0 | 0 | 68 | 43 | 0 | 0 | 0 |
| O=C(NCCNc1ccnc(Nc2ccc(F)cc2)n1)Nc1ccc2c(c1)OCO2 [GSK1379882] | 0 | 0 | 0 | 0 | 0 | 9 | 23 | 0 | 0 | 0 |
| CCC(=O)c1c(-c2ccccc2)c2cc(Cl)ccc2c(=O)n1Cc1cc(S(C)(=O)=O)n(CC(F)F)n1 | 0 | 0 | 0 | 0 | 0 | 0 | 0 | 0 | 0 | 0 |
| Cl.NS(=O)(=O)c1cccc(Nc2cc(-c3ccc(F)cc3)n[nH]2)c1 [GW824645] | 0 | 0 | 0 | 0 | 0 | 0 | 0 | 0 | 0 | 0 |
| Nc1n[nH]c2ncc(-c3ccccc3)cc12 [SB-517081] | 0 | 8 | 0 | 5 | 0 | 7 | 19 | 0 | 12 | 0 |
| O=C1NC(=O)C(c2ccccc2)=C1Nc1cccc(O)c1 [SB-390534] | 0 | 22 | 0 | 0 | 0 | 0 | 0 | 0 | 0 | 0 |
| COc1cc(Nc2nccc(N3CCC(NC(=O)C(C)c4ccc(Cl)cc4)C3)n2)cc(OC)c1OC (centres unmarked) [GSK1379757] | 0 | 4 | 0 | 12 | 0 | 3 | 69 | 0 | 0 | 0 |
| COc1ccc(-c2cc3c(C)nc(N)nc3n([C@H]3CC[C@H](O)CC3)c2=O)cn1 | 0 | 0 | 0 | 0 | 0 | 0 | 0 | 0 | 0 | 0 |
| COc1ccc(CNC(=O)NC2CCN(c3ccnc(Nc4ccc(F)cc4)n3)C2)cc1 (centres unmarked) [GSK1379706] | 0 | 49 | 0 | 5 | 0 | 29 | 48 | 0 | 0 | 0 |
| O=C(Nc1ccc2c(c1)OCO2)NC1CCN(c2ccnc(NCc3ccc(F)cc3)n2)CC1 [GSK1379859] | 0 | 0 | 0 | 0 | 0 | 0 | 30 | 0 | 5 | 0 |
| Cc1nnc(-c2ccc3ncn(-c4ccc(S(C)=O)cc4)c3c2)o1 (centres unmarked) | 15 | 0 | 0 | 0 | 9 | 5 | 0 | 0 | 0 | 0 |
| CCS(=O)(=O)c1ccc(OC)c(Nc2ncc(-c3ccc(F)cc3)o2)c1.Cl [GW591947] | 0 | 0 | 0 | 0 | 0 | 1 | 15 | 0 | 0 | 9 |
| O=C(NCc1cccs1)c1cc(C(=O)c2c(Cl)cccc2Cl)c[nH]1 [GW823670] | 12 | 0 | 0 | 0 | 5 | 0 | 0 | 0 | 0 | 0 |
| CCn1c(-c2nonc2N)nc2ccccc21 [SB-693162/GW549034] | 1 | 0 | 0 | 0 | 0 | 4 | 0 | 0 | 1 | 0 |
| CCCNC(=O)Nc1ccc(Oc2ncnc3ccn(C)c23)cc1 | 13 | 0 | 2 | 0 | 0 | 0 | 0 | 7 | 8 | 0 |
| CCC(=O)c1c(-c2ccccc2)c2cc(Cl)ccc2c(=O)n1Cc1cc(S(C)(=O)=O)n(CC(N)=O)n1 | 0 | 0 | 14 | 0 | 0 | 29 | 0 | 0 | 0 | 0 |
| Cn1c(=O)c(F)c(Nc2ccc(I)cc2F)c2c(=O)n(OC[C@H](O)CO)cnc21 | 0 | 14 | 29 | 28 | 1 | 21 | 0 | 15 | 0 | 0 |

| SMILES | %Inh (ACVR1B) [%] | %Inh (ACVR1) [%] | %Inh (ACVR2A) [%] | %Inh (ACVR2B) [%] | %Inh (ACVRL1) [%] | %Inh (ADCK3) [%] | %Inh (ADCK4) [%] | %Inh (AKT1) [%] | %Inh (AKT2) [%] | %Inh (AKT3) [%] |
| --- | --- | --- | --- | --- | --- | --- | --- | --- | --- | --- |
| Nc1ncnc2c1ncn2-c1ccc(Cl)cc1 [AH2635] | 0 | 3 | 0 | 16 | 0 | 24 | 33 | 0 | 0 | 0 |
| Cc1nn2c(=O)cc(N3CCOCC3)nc2n1Cc1cccc(Cl)c1Cl [GSK2342769] | 0 | 12 | 0 | 0 | 42 | 10 | 4 | 0 | 14 | 0 |
| CN1C(=O)C(Nc2ccccc2)=C(c2ccccc2)C1=O [SB-300079] | 8 | 0 | 0 | 0 | 0 | 0 | 25 | 0 | 0 | 0 |
| C[C@@H]1CC[C@H](C(=O)NC2CCCCC2)CN1c1cc(-c2ccc3c(N)n[nH]c3c2)nc(N)n1 [GSK2291363] | 0 | 0 | 0 | 0 | 0 | 22 | 49 | 0 | 11 | 0 |
| Cc1c(Cn2c(C)nn3c(=O)cc(N4CCO[C@H](C)C4)nc23)cccc1C(F)(F)F [GSK2373690] | 0 | 2 | 3 | 0 | 0 | 22 | 24 | 0 | 6 | 28 |
| Cc1nnc(-c2ccc(C)c(-c3ccc(C(=O)O)cc3)c2)o1 [GW608005] | 0 | 4 | 0 | 0 | 0 | 0 | 0 | 0 | 6 | 0 |
| COc1cc2ncn(-c3cc(OCc4ccc(S(C)(=O)=O)cc4)c(C(N)=O)s3)c2cc1OC [GW869979] | 0 | 51 | 0 | 0 | 4 | 31 | 0 | 0 | 0 | 0 |
| O=C(Nc1n[nH]c2nc(-c3ccccc3)c(Br)cc12)C1CC1 [SB-708998] | 0 | 21 | 24 | 7 | 21 | 4 | 1 | 7 | 4 | 0 |
| O=C(Nc1n[nH]c2cc(-c3ccccc3F)ccc12)C1CC1 [SB-733371] | 1 | 32 | 38 | 48 | 0 | 0 | 0 | 0 | 0 | 7 |
| Fc1cccc(CSc2nnc(-c3ccc4c(c3)CCO4)o2)c1 | 17 | 0 | 0 | 0 | 0 | 0 | 6 | 12 | 14 | 0 |
| CC(C)(C)c1ccc(C(=O)Nc2cn3cc(-c4ccccc4)ccc3n2)cc1 | 0 | 5 | 0 | 0 | 5 | 25 | 0 | 0 | 0 | 0 |
| CN1C(=O)C(Nc2cc(Cl)c(O)c(Cl)c2)=C(c2ccc(Cl)cc2)C1=O [SB-404321] | 0 | 0 | 0 | 0 | 0 | 3 | 16 | 0 | 0 | 0 |
| Cc1cccc(-c2nc(Nc3ccc4c(cnn4C)c3)c3ccccc3n2)n1 [GW876731] | 64 | 0 | 2 | 0 | 0 | 8 | 4 | 21 | 0 | 20 |
| Cc1cccc(-c2cc(-c3c[nH]nc3-c3ccccn3)ccn2)c1 [GW679395] | 0 | 0 | 0 | 3 | 0 | 3 | 22 | 0 | 1 | 0 |
| Cc1cc(Nc2nc(-c3cccc(C)n3)nc3ccccc23)ccn1 [GW872411] | 73 | 0 | 2 | 13 | 0 | 0 | 0 | 0 | 0 | 2 |
| Cc1ccccc1COc1cc(-n2cnc3cc(Cl)ccc32)sc1C(N)=O [GW813349] | 0 | 0 | 10 | 19 | 3 | 12 | 0 | 0 | 3 | 6 |
| Cc1nc(N(C)[C@H]2CN(C(=O)CC#N)CC[C@H]2C)c2cc[nH]c2n1 | 8 | 8 | 15 | 0 | 5 | 0 | 0 | 0 | 1 | 3 |
| CCc1nc(-c2cccc(C)c2)c(-c2ccncc2)s1 | 20 | 3 | 5 | 0 | 5 | 55 | 0 | 0 | 0 | 0 |
| FC(F)(F)c1ccc(-c2ncn(CCCN3CCOCC3)c2-c2ccncc2)cc1 [SB-217780] | 10 | 0 | 0 | 0 | 4 | 1 | 8 | 0 | 0 | 28 |
| COc1cc2nccc(Nc3cccc(Oc4ccccc4)c3)c2cc1OC.Cl [GW284543] | 12 | 0 | 0 | 0 | 0 | 32 | 22 | 0 | 7 | 0 |
